Publication PMC11006913
Residue numbers refer to the chain shown, from its start.

Experiments:
Test in all cases: PBM; 200 nM protein, PBS
Details in all cases: dsDNA, one strand shown
HOXB9 [1] = target: HOXB9 (Homo sapiens, UniProt P17482 171-250, T197M)
HOXC9 [2] = target: HOXC9 (Homo sapiens, UniProt P31274 178-260, K195R)
VENTX [3] = target: T1, VENTX (Homo sapiens, UniProt O95231 78-163)
T1 sequence: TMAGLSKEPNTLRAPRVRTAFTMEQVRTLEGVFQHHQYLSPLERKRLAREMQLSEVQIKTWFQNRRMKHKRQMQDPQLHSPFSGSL

PAX4 [4] = target: T2, PAX4 (Homo sapiens, UniProt O43316 9-242, R200K)
T2 sequence: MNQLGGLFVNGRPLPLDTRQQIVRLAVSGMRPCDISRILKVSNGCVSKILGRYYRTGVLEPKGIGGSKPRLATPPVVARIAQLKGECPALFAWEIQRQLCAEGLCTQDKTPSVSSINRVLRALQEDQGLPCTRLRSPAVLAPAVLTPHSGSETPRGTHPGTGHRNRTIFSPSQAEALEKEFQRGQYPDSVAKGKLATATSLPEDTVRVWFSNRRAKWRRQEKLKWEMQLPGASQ

VENTX [5] = target: T3, VENTX (Homo sapiens, UniProt O95231 78-163, Y115F)
T3 sequence: T1 sequence with Y38F

PAX4 [6] = target: T4, PAX4 (Homo sapiens, UniProt O43316 9-242)
T4 sequence: T2 sequence with K192R

HOXB9 [7] = target: HOXB9 (Homo sapiens, UniProt P17482 171-250)
HOXB9 (Homo sapiens, UniProt P17482 171-250), sequence (P17482 171-250): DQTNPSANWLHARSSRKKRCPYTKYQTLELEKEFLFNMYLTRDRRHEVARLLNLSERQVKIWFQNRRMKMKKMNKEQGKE

PAX4 [8] = target: T5, PAX4 (Homo sapiens, UniProt O43316 9-242, R200Q)
T5 sequence: T2 sequence with K192Q

HOXC9 [9] = target: HOXC9 (Homo sapiens, UniProt P31274 178-260, R193K)
HOXC9 (Homo sapiens, UniProt P31274 178-260, R193K), sequence (P31274 178-260 R193K): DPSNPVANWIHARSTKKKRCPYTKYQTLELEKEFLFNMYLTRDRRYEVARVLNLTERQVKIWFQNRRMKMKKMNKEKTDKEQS

HOXA2 [10] = target: HOXA2 (Homo sapiens, UniProt O43364 129-215, R185K)
HOXA2 (Homo sapiens, UniProt O43364 129-215, R185K), sequence (O43364 129-215 R185K): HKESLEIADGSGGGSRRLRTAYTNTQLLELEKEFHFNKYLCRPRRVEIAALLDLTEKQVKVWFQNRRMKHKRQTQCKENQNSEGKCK

PAX4 [11] = target: T6, PAX4 (Homo sapiens, UniProt O43316 9-242, F177V)
T6 sequence: T2 sequence with F169V, K192R

HOXC10 = HOXC10 (Homo sapiens, UniProt Q9NYD6 254-340, K271E)
HOXC10, sequence (Q9NYD6 254-340 K271E): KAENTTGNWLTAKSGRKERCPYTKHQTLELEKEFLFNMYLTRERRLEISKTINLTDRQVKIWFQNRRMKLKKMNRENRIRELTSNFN

PAX4 [12] = target: T7, PAX4 (Homo sapiens, UniProt O43316 9-242, F177Y)
T7 sequence: T2 sequence with F169Y, K192R

HOXB9 [13] = target: HOXB9 (Homo sapiens, UniProt P17482 171-250, R186Q)
HOXB9 (Homo sapiens, UniProt P17482 171-250, R186Q), sequence (P17482 171-250 R186Q): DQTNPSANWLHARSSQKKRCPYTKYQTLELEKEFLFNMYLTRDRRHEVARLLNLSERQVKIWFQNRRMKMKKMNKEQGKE

HOXC9 [14] = target: HOXC9 (Homo sapiens, UniProt P31274 178-260, R222W)
HOXC9 (Homo sapiens, UniProt P31274 178-260, R222W), sequence (P31274 178-260 R222W): as the sequence (P31274 178-260 R193K) above, with K16R, R45W counted along it

PAX4 [15] = target: T8, PAX4 (Homo sapiens, UniProt O43316 9-242, R227W)
T8 sequence: T2 sequence with K192R, R219W

HOXA2 [16] = target: HOXA2 (Homo sapiens, UniProt O43364 129-215, Y150S)
HOXA2 (Homo sapiens, UniProt O43364 129-215, Y150S), sequence (O43364 129-215 Y150S): as the sequence (O43364 129-215 R185K) above, with Y22S, K57R counted along it

HOXA2 [17] = target: HOXA2 (Homo sapiens, UniProt O43364 129-215)
HOXA2 (Homo sapiens, UniProt O43364 129-215), sequence (O43364 129-215): as the sequence (O43364 129-215 R185K) above, with K57R counted along it

NKX2-5 [18] = target: NKX2-5 (Homo sapiens, UniProt P52952 125-210, R139K)
NKX2-5 (Homo sapiens, UniProt P52952 125-210, R139K), sequence (P52952 125-210 R139K): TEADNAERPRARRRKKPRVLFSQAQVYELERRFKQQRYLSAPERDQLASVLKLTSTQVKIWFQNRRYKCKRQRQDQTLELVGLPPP

NKX2-5 [19] = target: NKX2-5 (Homo sapiens, UniProt P52952 125-210)
NKX2-5 (Homo sapiens, UniProt P52952 125-210), sequence (P52952 125-210): as the sequence (P52952 125-210 R139K) above, with K15R counted along it

HOXB9 (Homo sapiens, UniProt P17482 171-250, T197M), sequence (P17482 171-250 T197M): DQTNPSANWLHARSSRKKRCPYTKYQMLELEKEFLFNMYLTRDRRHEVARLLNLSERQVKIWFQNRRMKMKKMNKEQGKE
HOXC9 (Homo sapiens, UniProt P31274 178-260, K195R), sequence (P31274 178-260 K195R): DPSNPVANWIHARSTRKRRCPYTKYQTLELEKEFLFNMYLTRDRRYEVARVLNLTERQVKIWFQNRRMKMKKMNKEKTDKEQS

Row | Sequence | binding signal (HOXB9 [1]) | binding signal (HOXC9 [2]) | binding signal (VENTX [3]) | binding signal (PAX4 [4]) | binding signal (VENTX [5]) | binding signal (PAX4 [6]) | binding signal (HOXB9 [7]) | binding signal (PAX4 [8]) | binding signal (HOXC9 [9]) | binding signal (HOXA2 [10]) | binding signal (PAX4 [11]) | binding signal (HOXC10) | binding signal (PAX4 [12]) | binding signal (HOXB9 [13]) | binding signal (HOXC9 [14]) | binding signal (PAX4 [15]) | binding signal (HOXA2 [16]) | binding signal (HOXA2 [17]) | binding signal (NKX2-5 [18]) | binding signal (NKX2-5 [19])
1 | GTAATTAA | 10.6 upbm affinity estimate (log intensity, higher = more binding, comparable within an allelic series) | 13.3 upbm affinity estimate (log intensity, higher = more binding, comparable within an allelic series) | 13 upbm affinity estimate (log intensity, higher = more binding, comparable within an allelic series) | 12 upbm affinity estimate (log intensity, higher = more binding, comparable within an allelic series) | 12.4 upbm affinity estimate (log intensity, higher = more binding, comparable within an allelic series) | 12.6 upbm affinity estimate (log intensity, higher = more binding, comparable within an allelic series) | 12.6 upbm affinity estimate (log intensity, higher = more binding, comparable within an allelic series) | 12.5 upbm affinity estimate (log intensity, higher = more binding, comparable within an allelic series) | 13.2 upbm affinity estimate (log intensity, higher = more binding, comparable within an allelic series) | 13.9 upbm affinity estimate (log intensity, higher = more binding, comparable within an allelic series) | 10.8 upbm affinity estimate (log intensity, higher = more binding, comparable within an allelic series) | 12.9 upbm affinity estimate (log intensity, higher = more binding, comparable within an allelic series) | 11.3 upbm affinity estimate (log intensity, higher = more binding, comparable within an allelic series) | 12.4 upbm affinity estimate (log intensity, higher = more binding, comparable within an allelic series) | 11.3 upbm affinity estimate (log intensity, higher = more binding, comparable within an allelic series) | 11.2 upbm affinity estimate (log intensity, higher = more binding, comparable within an allelic series) | 11.1 upbm affinity estimate (log intensity, higher = more binding, comparable within an allelic series) | 13.2 upbm affinity estimate (log intensity, higher = more binding, comparable within an allelic series) | – | –
2 | TAATTACA | 10.3 upbm affinity estimate (log intensity, higher = more binding, comparable within an allelic series) | 12.9 upbm affinity estimate (log intensity, higher = more binding, comparable within an allelic series) | 12.7 upbm affinity estimate (log intensity, higher = more binding, comparable within an allelic series) | 11.9 upbm affinity estimate (log intensity, higher = more binding, comparable within an allelic series) | 12.2 upbm affinity estimate (log intensity, higher = more binding, comparable within an allelic series) | 12.4 upbm affinity estimate (log intensity, higher = more binding, comparable within an allelic series) | 12.1 upbm affinity estimate (log intensity, higher = more binding, comparable within an allelic series) | 12.3 upbm affinity estimate (log intensity, higher = more binding, comparable within an allelic series) | 12.9 upbm affinity estimate (log intensity, higher = more binding, comparable within an allelic series) | 14 upbm affinity estimate (log intensity, higher = more binding, comparable within an allelic series) | 10.8 upbm affinity estimate (log intensity, higher = more binding, comparable within an allelic series) | 12.3 upbm affinity estimate (log intensity, higher = more binding, comparable within an allelic series) | 11.2 upbm affinity estimate (log intensity, higher = more binding, comparable within an allelic series) | 11.8 upbm affinity estimate (log intensity, higher = more binding, comparable within an allelic series) | 11 upbm affinity estimate (log intensity, higher = more binding, comparable within an allelic series) | 11.2 upbm affinity estimate (log intensity, higher = more binding, comparable within an allelic series) | 11 upbm affinity estimate (log intensity, higher = more binding, comparable within an allelic series) | 13.3 upbm affinity estimate (log intensity, higher = more binding, comparable within an allelic series) | – | –
3 | CCCTAAGA | – | – | – | – | – | – | – | – | – | – | – | – | – | – | – | – | – | – | 10.8 upbm affinity estimate (log intensity, higher = more binding, comparable within an allelic series) | 10.8 upbm affinity estimate (log intensity, higher = more binding, comparable within an allelic series)
4 | AAGTGAGT | – | – | – | – | – | – | – | – | – | – | – | – | – | – | – | – | – | – | 11.4 upbm affinity estimate (log intensity, higher = more binding, comparable within an allelic series) | 11.4 upbm affinity estimate (log intensity, higher = more binding, comparable within an allelic series)
5 | AGTAATTA | 10.6 upbm affinity estimate (log intensity, higher = more binding, comparable within an allelic series) | 13.1 upbm affinity estimate (log intensity, higher = more binding, comparable within an allelic series) | 13 upbm affinity estimate (log intensity, higher = more binding, comparable within an allelic series) | 11.9 upbm affinity estimate (log intensity, higher = more binding, comparable within an allelic series) | 12.6 upbm affinity estimate (log intensity, higher = more binding, comparable within an allelic series) | 12.5 upbm affinity estimate (log intensity, higher = more binding, comparable within an allelic series) | 12.3 upbm affinity estimate (log intensity, higher = more binding, comparable within an allelic series) | 12.3 upbm affinity estimate (log intensity, higher = more binding, comparable within an allelic series) | 13 upbm affinity estimate (log intensity, higher = more binding, comparable within an allelic series) | 14 upbm affinity estimate (log intensity, higher = more binding, comparable within an allelic series) | 10.7 upbm affinity estimate (log intensity, higher = more binding, comparable within an allelic series) | 12.5 upbm affinity estimate (log intensity, higher = more binding, comparable within an allelic series) | 11.1 upbm affinity estimate (log intensity, higher = more binding, comparable within an allelic series) | 12.1 upbm affinity estimate (log intensity, higher = more binding, comparable within an allelic series) | 11.1 upbm affinity estimate (log intensity, higher = more binding, comparable within an allelic series) | 11.1 upbm affinity estimate (log intensity, higher = more binding, comparable within an allelic series) | 11.1 upbm affinity estimate (log intensity, higher = more binding, comparable within an allelic series) | 13.3 upbm affinity estimate (log intensity, higher = more binding, comparable within an allelic series) | – | –
6 | CGTAATTA | 10.2 upbm affinity estimate (log intensity, higher = more binding, comparable within an allelic series) | 12.7 upbm affinity estimate (log intensity, higher = more binding, comparable within an allelic series) | 12.7 upbm affinity estimate (log intensity, higher = more binding, comparable within an allelic series) | 11.9 upbm affinity estimate (log intensity, higher = more binding, comparable within an allelic series) | 12.3 upbm affinity estimate (log intensity, higher = more binding, comparable within an allelic series) | 12.4 upbm affinity estimate (log intensity, higher = more binding, comparable within an allelic series) | 11.9 upbm affinity estimate (log intensity, higher = more binding, comparable within an allelic series) | 12.3 upbm affinity estimate (log intensity, higher = more binding, comparable within an allelic series) | 12.7 upbm affinity estimate (log intensity, higher = more binding, comparable within an allelic series) | 14 upbm affinity estimate (log intensity, higher = more binding, comparable within an allelic series) | 10.7 upbm affinity estimate (log intensity, higher = more binding, comparable within an allelic series) | 12.3 upbm affinity estimate (log intensity, higher = more binding, comparable within an allelic series) | 11.1 upbm affinity estimate (log intensity, higher = more binding, comparable within an allelic series) | 11.7 upbm affinity estimate (log intensity, higher = more binding, comparable within an allelic series) | 10.9 upbm affinity estimate (log intensity, higher = more binding, comparable within an allelic series) | 11.1 upbm affinity estimate (log intensity, higher = more binding, comparable within an allelic series) | 11 upbm affinity estimate (log intensity, higher = more binding, comparable within an allelic series) | 13.2 upbm affinity estimate (log intensity, higher = more binding, comparable within an allelic series) | – | –
